Assay results published in PubChem BioAssay (NCI).
The panel holds about 83,000 compounds, 20% with a hit somewhere; the sample as a whole holds those more often.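 Assay: single dose, 48 h. Readout: percent growth (0 = no net growth; negative = cell death). Active: <10.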 Calls of active or inactive are those of the source.

Columns and labels:
Assay in all cases: NCI-60 one-dose screen, 48 h (100 = growth as untreated, 0 = no growth, -100 = all killed)
Conditions in all cases: 10 µM unless noted
HCT-15 colon = tested on: HCT-15 colon
HT29 colon = tested on: HT29 colon
SNB-75 CNS = tested on: SNB-75 CNS
SNB-19 CNS = tested on: SNB-19 CNS
U251 CNS = tested on: U251 CNS
PC-3 prostate = tested on: PC-3 prostate
SK-MEL-5 melanoma = tested on: SK-MEL-5 melanoma
UACC-62 melanoma = tested on: UACC-62 melanoma
LOX IMVI melanoma = tested on: LOX IMVI melanoma
SK-MEL-28 melanoma = tested on: SK-MEL-28 melanoma

Measured: growth

FC(F)(F)c1ccc2c(Nc3cccc(C4CC(c5ccccc5)=NN4c4ccc(Cl)cc4)c3)ccnc2c1 (centres undefined)
inactive: HT29 colon 19% | SNB-75 CNS 70% | SNB-19 CNS 41.4% | U251 CNS 29.3% | PC-3 prostate 34% | SK-MEL-5 melanoma 75.1% | UACC-62 melanoma 49.4%
active: HCT-15 colon 5.61% | LOX IMVI melanoma -53.9%

C#CCN1C(=O)c2ccccc2N(CC#C)C12CCN(Cc1cn(CC(=O)Nc3ccccc3C(N)=O)nn1)CC2
inactive: HCT-15 colon 86.8% | HT29 colon 85.1% | SNB-75 CNS 78.3% | SNB-19 CNS 90.5% | U251 CNS 97.2% | PC-3 prostate 83.7% | SK-MEL-5 melanoma 76.9% | UACC-62 melanoma 74.3% | LOX IMVI melanoma 87%

Fc1ccc(N/N=C/c2ccc(-n3cccn3)cc2)cc1
inactive: HCT-15 colon 83% | HT29 colon 93.5% | SNB-75 CNS 99.4% | SNB-19 CNS 110% | U251 CNS 103% | PC-3 prostate 85.8% | SK-MEL-5 melanoma 107% | UACC-62 melanoma 74.9% | LOX IMVI melanoma 83.8%

Cc1ccc(C(=O)/C(=C/c2ccc([N+](=O)[O-])cc2)S(=O)Cc2ccccc2)cc1 (centres undefined)
active: HCT-15 colon -8.82% | HT29 colon -21% | PC-3 prostate -0.822% | UACC-62 melanoma -54.9% | LOX IMVI melanoma -82.1%
inactive: SNB-75 CNS 43.4% | SNB-19 CNS 34.8% | U251 CNS 13.4% | SK-MEL-5 melanoma 37.8%

C=CCn1c(SCC(=O)Nc2ccc(C(=O)/C=C/c3ccc(Cl)cc3)cc2)nnc1-c1cc(OC)c(OC)c(OC)c1
inactive: HCT-15 colon 89.7% | HT29 colon 97.4% | SNB-75 CNS 86.2% | SNB-19 CNS 85.3% | U251 CNS 90.7% | PC-3 prostate 75.2% | SK-MEL-5 melanoma 63.5% | UACC-62 melanoma 70.4% | LOX IMVI melanoma 91.8%

CCC[S@@](=O)c1ccc2nc(NC(=O)OC)[nH]c2c1
inactive: HCT-15 colon 68.3% | HT29 colon 62.5% | SNB-75 CNS 82.6% | SNB-19 CNS 87.6% | U251 CNS 82.2% | PC-3 prostate 78.4% | SK-MEL-5 melanoma 83.3% | UACC-62 melanoma 72.7% | LOX IMVI melanoma 90.2%

O=c1c2ccccc2oc2ccc(OCCCCCCN3CCCCCC3)cc12
inactive: SNB-75 CNS 88.7% | SNB-19 CNS 58.3% | U251 CNS 38.9% | PC-3 prostate 34% | LOX IMVI melanoma 19.1%
active: HCT-15 colon 7.65% | HT29 colon 8.09% | SK-MEL-5 melanoma -36.7% | UACC-62 melanoma -53.4%

CCOCc1cc(C(C)(C)C)ccc1O
inactive: HCT-15 colon 104% | HT29 colon 94.6% | SNB-75 CNS 87.4% | SNB-19 CNS 98.3% | U251 CNS 94% | PC-3 prostate 93.7% | SK-MEL-5 melanoma 99.5% | UACC-62 melanoma 94.4% | LOX IMVI melanoma 96.5%

CCOC(=O)C1CCN(S(=O)(=O)/N=C2/NC(=O)NC2=C(Cl)Cl)CC1
inactive: SNB-75 CNS 55.5% | SNB-19 CNS 16.8% | PC-3 prostate 17.7% | SK-MEL-5 melanoma 14.1%
active: HCT-15 colon -72.6% | HT29 colon -61.6% | U251 CNS -86.7% | UACC-62 melanoma -30.6% | LOX IMVI melanoma -65%

C=C(C)[C@@H]1CC[C@]2(C(N)=O)CC[C@]3(C)[C@H](CC[C@@H]4[C@@]5(C)CCCNC(C)(C)[C@@H]5CC[C@]43C)[C@@H]12
inactive: HCT-15 colon 50.2% | HT29 colon 16.4% | SNB-75 CNS 76% | SNB-19 CNS 87.3% | U251 CNS 58.7% | PC-3 prostate 50.3% | SK-MEL-5 melanoma 67.2% | UACC-62 melanoma 87.4% | LOX IMVI melanoma 76.9%

O=C(NC[C@H](O)CN1CCc2ccccc2C1)c1cc(NC2COC2)ncn1
inactive: HCT-15 colon 103% | HT29 colon 86.9% | SNB-75 CNS 74% | SNB-19 CNS 99% | U251 CNS 102% | PC-3 prostate 107% | SK-MEL-5 melanoma 107% | UACC-62 melanoma 91.8% | LOX IMVI melanoma 93.9%

CSc1nc(-c2ccco2)c2c(N)[nH]nc2n1
inactive: HCT-15 colon 102% | HT29 colon 93.6% | SNB-75 CNS 103% | SNB-19 CNS 110% | U251 CNS 103% | PC-3 prostate 101% | SK-MEL-5 melanoma 100% | UACC-62 melanoma 92.2% | LOX IMVI melanoma 92.3%

COC(=O)c1cc2c3c(cc(O)c2[nH]1)N(C(=O)C1Cc2cc(OC)c(OC)c(OC)c2N1)CC3CCl (centres undefined)
active: HCT-15 colon 1.13% | HT29 colon -7.58% | SNB-75 CNS -32.9% | SNB-19 CNS -52% | U251 CNS -54.9% | PC-3 prostate -17.1% | SK-MEL-5 melanoma -94.6% | UACC-62 melanoma -61% | LOX IMVI melanoma -94.2%

CCCn1c2cc(OCc3cn(-c4ccc(Br)cc4)nn3)ccc2c2ccnc(C)c21
inactive: HCT-15 colon 73.5% | HT29 colon 57.9% | SNB-19 CNS 53.8% | U251 CNS 33.8% | PC-3 prostate 74.5% | SK-MEL-5 melanoma 76.8% | UACC-62 melanoma 38.8% | LOX IMVI melanoma 72.7%
active: SNB-75 CNS -1.81%

CCCCCOC(=O)c1ccccc1O
inactive: HCT-15 colon 97.4% | HT29 colon 96.5% | SNB-75 CNS 83.1% | SNB-19 CNS 106% | U251 CNS 101% | PC-3 prostate 86.9% | SK-MEL-5 melanoma 103% | UACC-62 melanoma 97.9% | LOX IMVI melanoma 104%

C=C1C(=O)O[C@H]2[C@H]1CCC(/C=N/c1ncc(Br)cc1N)=C\CC[C@@]1(C)O[C@@H]21
inactive: SNB-75 CNS 85.3% | SNB-19 CNS 44.2% | U251 CNS 47.9% | PC-3 prostate 26.7% | SK-MEL-5 melanoma 39.9% | UACC-62 melanoma 22.5%
active: HCT-15 colon -45.3% | HT29 colon -18.6% | LOX IMVI melanoma -75.3%

COc1ccccc1N1CCN(CCCOc2ccc(C(=O)/C=C3/C(=O)Nc4ccccc43)cc2)CC1
active: SK-MEL-5 melanoma -36.1%
inactive: HCT-15 colon 74.7% | HT29 colon 25.8% | SNB-75 CNS 85.1% | SNB-19 CNS 84.6% | U251 CNS 64.1% | PC-3 prostate 40.9% | UACC-62 melanoma 56.1% | LOX IMVI melanoma 55.5%

CCCCN(CCCC)CC(CN(CC)CC)OC(=O)Nc1ccccc1 (centres undefined)
inactive: HCT-15 colon 63.4% | HT29 colon 37.1% | SNB-75 CNS 78.3% | SNB-19 CNS 107% | U251 CNS 96.8% | PC-3 prostate 89.6% | SK-MEL-5 melanoma 100% | UACC-62 melanoma 111% | LOX IMVI melanoma 87.7% | SK-MEL-28 melanoma 105%

O=C(Nc1nc2ccc(C(F)(F)F)cc2s1)c1cc(Cl)ccc1O
active: HCT-15 colon 7.56% | HT29 colon -18% | U251 CNS 8.44% | PC-3 prostate 7.15% | SK-MEL-5 melanoma -46.1% | LOX IMVI melanoma 5.71%
inactive: SNB-75 CNS 16.8% | SNB-19 CNS 20.5% | UACC-62 melanoma 13.3%

O=c1[nH]c(-c2cccc(F)c2)cc2cc(F)ccc12
inactive: HCT-15 colon 16.7% | SNB-75 CNS 12.1% | SNB-19 CNS 26.6% | U251 CNS 21.6% | PC-3 prostate 16.3% | SK-MEL-5 melanoma 42.2% | UACC-62 melanoma 36.4% | LOX IMVI melanoma 43.3%
active: HT29 colon 6.64%

C=C1C(=O)O[C@H]2[C@H]1CC/C(COC(=O)Nc1nc3ccccc3[nH]1)=C\CC[C@@]1(C)O[C@@H]21
inactive: HCT-15 colon 25.3% | HT29 colon 42.2% | SNB-75 CNS 75.7% | SNB-19 CNS 91.1% | U251 CNS 90.2% | PC-3 prostate 67.5% | SK-MEL-5 melanoma 83.7% | UACC-62 melanoma 53.9% | LOX IMVI melanoma 69.6%

C=CCn1c(SCC(=O)Nc2ccc(C(=O)/C=C/c3cc(OC)c(OC)c(OC)c3)cc2)nnc1-c1ccccc1
inactive: HCT-15 colon 61.1% | HT29 colon 49.1% | SNB-75 CNS 95.2% | SNB-19 CNS 86% | U251 CNS 64.4% | PC-3 prostate 94.1% | SK-MEL-5 melanoma 77.3% | UACC-62 melanoma 84.6% | LOX IMVI melanoma 68.7%

CCOC(=O)c1c(-c2ccc(O)cc2)c(C#N)c2c(C#N)c(N)nn2c1N
inactive: HCT-15 colon 76% | HT29 colon 43% | SNB-75 CNS 65.7% | SNB-19 CNS 74.8% | U251 CNS 63.3% | PC-3 prostate 68.9% | SK-MEL-5 melanoma 52.9% | UACC-62 melanoma 36.9% | LOX IMVI melanoma 55.2%

O=C(NCc1ccccc1)c1ccc2c(c1)NC(=O)[C@@H]1CCCN21
inactive: HCT-15 colon 99.6% | HT29 colon 103% | SNB-75 CNS 86.6% | SNB-19 CNS 94.6% | U251 CNS 102% | PC-3 prostate 103% | SK-MEL-5 melanoma 101% | UACC-62 melanoma 93.7% | LOX IMVI melanoma 91.2%

CC(=O)c1ccc(NC(=O)CSc2nnc(-c3cc(-c4ccc(Cl)cc4)nc4ccccc34)o2)cc1
inactive: HCT-15 colon 76.9% | HT29 colon 84.3% | SNB-75 CNS 82.7% | SNB-19 CNS 78% | U251 CNS 28.6% | PC-3 prostate 79.5% | SK-MEL-5 melanoma 90.5% | UACC-62 melanoma 95.7% | LOX IMVI melanoma 46.1%

Cc1nc2sc(C(=O)Nc3cccc4ccccc34)c(N)c2cc1C(C)O (centres undefined)
active: HT29 colon 4.82% | SK-MEL-5 melanoma 8.93%
inactive: HCT-15 colon 14.4% | SNB-75 CNS 29% | SNB-19 CNS 34% | U251 CNS 25.4% | PC-3 prostate 30.7% | UACC-62 melanoma 36% | LOX IMVI melanoma 26.9%

Cc1cccc(C)c1NCc1nnc(-c2ccc(O)cc2)o1
inactive: HCT-15 colon 97.7% | HT29 colon 106% | SNB-75 CNS 77.8% | SNB-19 CNS 108% | U251 CNS 105% | PC-3 prostate 95.1% | SK-MEL-5 melanoma 101% | UACC-62 melanoma 100% | LOX IMVI melanoma 96.8%
